Experimental data from PubChem BioAssay (NCI).
This is part of a sample that, as a whole, favours compounds with a hit. Of some 83,000 tested, about 20% had one in any assay.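 For each line, cells grew in 96-well plates with the test compound present at a single concentration for 48 hours.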 Values without a mark were called inactive. Active and inactive are the calls of the source. How the source made its calls: active means growth percent below 10; inactive means the rest.

What was measured:
Test in all cases: NCI-60 one-dose screen, 48 h (100 = growth as untreated, 0 = no growth, -100 = all killed)
Conditions in all cases: 10 µM unless noted
HCT-15 colon = tested on: HCT-15 colon
HT29 colon = tested on: HT29 colon
SNB-75 CNS = tested on: SNB-75 CNS
SNB-19 CNS = tested on: SNB-19 CNS
U251 CNS = tested on: U251 CNS
PC-3 prostate = tested on: PC-3 prostate
SK-MEL-5 melanoma = tested on: SK-MEL-5 melanoma
UACC-62 melanoma = tested on: UACC-62 melanoma
LOX IMVI melanoma = tested on: LOX IMVI melanoma
SK-MEL-28 melanoma = tested on: SK-MEL-28 melanoma
SK-MEL-2 melanoma = tested on: SK-MEL-2 melanoma
EKVX NSCLC = tested on: EKVX NSCLC
SN12C renal = tested on: SN12C renal
UO-31 renal = tested on: UO-31 renal
TK-10 renal = tested on: TK-10 renal
ACHN renal = tested on: ACHN renal
CAKI-1 renal = tested on: CAKI-1 renal
A498 renal = tested on: A498 renal
CCRF-CEM leukemia = tested on: CCRF-CEM leukemia
MOLT-4 leukemia = tested on: MOLT-4 leukemia

| SMILES | growth (HCT-15 colon) | growth (HT29 colon) | growth (SNB-75 CNS) | growth (SNB-19 CNS) | growth (U251 CNS) | growth (PC-3 prostate) | growth (SK-MEL-5 melanoma) | growth (UACC-62 melanoma) | growth (LOX IMVI melanoma) | growth (SK-MEL-28 melanoma) | growth (SK-MEL-2 melanoma) | growth (EKVX NSCLC) | growth (SN12C renal) | growth (UO-31 renal) | growth (TK-10 renal) | growth (ACHN renal) | growth (CAKI-1 renal) | growth (A498 renal) | growth (CCRF-CEM leukemia) | growth (MOLT-4 leukemia) |
| --- | --- | --- | --- | --- | --- | --- | --- | --- | --- | --- | --- | --- | --- | --- | --- | --- | --- | --- | --- | --- |
| CNC(=O)c1cc(Oc2cccc3nc(NC(=O)Nc4ccc(F)cc4F)ccc23)ccn1 | 18.1% | 35.9% | -64.4% (active) | 54.8% | 14.9% | 38.5% | 22.7% | 52.5% | 19.8% | 30.8% | 71% | -0.932% (active) | 10.6% | 10.4% | -37.7% (active) | 33.6% | 72.7% | 68.1% | 49.7% | 53.6% |
| CN(C)c1ccc(/C=N/NC(=O)CSc2nc3sc4c(c3c(=O)n2-c2ccccc2)CCCCC4)cc1 | 43.8% | 45.8% | -2.33% (active) | 48.8% | 5.23% (active) | -23.4% (active) | 46.2% | 8.03% (active) | 37.1% | 47.4% | 78.6% | 47% | 55.5% | 77.8% | 64.9% | 24.6% | 8.87% (active) | 34.8% | 70.9% | 71.8% |
| C=CCn1c(SCC(=O)Nc2ccc(C(=O)/C=C/c3cc(OC)c(OC)c(OC)c3)cc2)nnc1-c1cc(-c2ccc(S(N)(=O)=O)cc2)nc2ccccc12 | 97.7% | 98.1% | 77.2% | 74.2% | 58.9% | 84.1% | 87.6% | 74.7% | 73% | 103% | 100% | 100% | 90.3% | 77.1% | 141% | 93.8% | 72.2% | 97% | 29.5% | 59.7% |
| CCN1C(=O)N(CC)C2C1NC(=S)N2/N=C/C=C/c1cccs1 (stereo not drawn) | 15.5% | 5.58% (active) | 1.94% (active) | 27% | 18.4% | 35.2% | 23.4% | 24.5% | 26.7% | 49.2% | 64.1% | 55.1% | 30.2% | – | 70.3% | 42.4% | 36.5% | 18.4% | 12.1% | – |
| NC(=O)[C@@H]1Cc2ccccc2CN1C(=O)c1ccc2c(c1)Cc1ccccc1-2 | 74.6% | 89.1% | 85.7% | 86.7% | 83% | 61.9% | 46.6% | -36.9% (active) | 90.8% | 116% | 92.8% | 83.1% | 92.4% | 61.3% | 93.4% | 90.5% | 80.9% | 89.2% | 81.9% | 71.1% |
| CS(=O)(=O)c1cccc(Nc2ncc3cc(-c4ccccc4Cl)ccc3n2)c1 | 12.1% | 1.92% (active) | -11.4% (active) | 36.2% | 16.6% | 12.3% | -49.1% (active) | 4.77% (active) | -6.95% (active) | 19.7% | -25.6% (active) | 23.9% | 11% | -3.98% (active) | 19.5% | 2.93% (active) | 9.3% (active) | 5.57% (active) | 9.21% (active) | 5.83% (active) |
| Cn1cc(-c2nc(-c3c[nH]c4c(Cl)nccc34)cs2)c2ccccc21 | 98.6% | 83.5% | 108% | 94.5% | 86.3% | 86.1% | 91.2% | 97.5% | 102% | 108% | 99.2% | 86.7% | 94.5% | 94.6% | 81.2% | 107% | 87% | 77.8% | 92.3% | 83.9% |
| COc1ccc(S(=O)(=O)N(C)c2oc(-c3ccc(Cl)cc3)nc2C#N)cc1 | 44.3% | 65.9% | 65.1% | 81% | 81.1% | 87.4% | 86.1% | 59.1% | 71.9% | 84.4% | 85% | 86.8% | 88.4% | 72.2% | 94.3% | 101% | 75.6% | 63.8% | 72.2% | 59.4% |
